An excerpt weighted towards active compounds, which were near 2.8% of everything screened.
KLK7 zymogen act: proKLK7 zymogen activators, primary screen, biochemical, fluorescence intensity; purified proKLK7, EDANS-DABCYL substrate fluorescence; 100% is mature enzyme control, 0% vehicle; activation, % at 7 µM; actives 0.9% (n = 370,000);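 active = activation above the mean of all tested compounds plus 3 SD, computed per campaign excluding outliers beyond control limits, cut at about 13% in these data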
Target sequence (P49862 whole entry, looked up): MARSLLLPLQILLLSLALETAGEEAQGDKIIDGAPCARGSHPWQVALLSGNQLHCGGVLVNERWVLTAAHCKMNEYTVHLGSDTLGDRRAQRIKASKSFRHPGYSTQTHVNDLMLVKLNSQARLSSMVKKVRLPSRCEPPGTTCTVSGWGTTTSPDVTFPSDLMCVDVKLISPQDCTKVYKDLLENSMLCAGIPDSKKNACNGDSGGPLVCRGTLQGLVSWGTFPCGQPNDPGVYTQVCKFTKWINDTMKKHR
PP5 primary: PP5 phosphatase inhibitors, primary screen, biochemical, fluorescence; purified PP5c, OMFP substrate fluorescence; inhibition, % at 6.7 µM; actives 0.18% (n = 320,000);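 active = inhibition above the campaign's mean inhibition across all tested compounds plus 3 SD, cut at about 9.5% in these data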;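 also: 0% = DMSO only and 100% = 100 µM cantharidin control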
NR1D1 modulator: modulators of Rev-erb alpha DNA binding, primary screen, biochemical, FITC-DNA, fluorescence polarization, uHTS; Nuclear receptor subfamily 1 group D member 1 (Homo sapiens), P20393; Rev-erbα–FITC-DNA binding, 90 min; activity, % at 10 µM; actives 0.79% (n = 370,000);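 active = activity above about 14%, limit read from the data; passing the limit was not always enough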;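 also: 0% = DMSO wells with 35 nM protein and 100% = DMSO wells with 750 nM protein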
PP1 inh: PP1-alpha phosphatase inhibitors, primary screen, counter-screen for PP5 inhibitor project, biochemical, fluorescence, OMFP substrate, single point | Serine/threonine-protein phosphatase PP1-alpha catalytic subunit (Homo sapiens), P62136 | purified PP1alpha | inhibition, % at 6.7 µM | actives 0.9% (n = 320,000);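 active = inhibition above the mean inhibition of all tested compounds plus 3 SD, computed separately for each screening campaign, cut at about 15% in these data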
Target sequence (P62136 whole entry, looked up): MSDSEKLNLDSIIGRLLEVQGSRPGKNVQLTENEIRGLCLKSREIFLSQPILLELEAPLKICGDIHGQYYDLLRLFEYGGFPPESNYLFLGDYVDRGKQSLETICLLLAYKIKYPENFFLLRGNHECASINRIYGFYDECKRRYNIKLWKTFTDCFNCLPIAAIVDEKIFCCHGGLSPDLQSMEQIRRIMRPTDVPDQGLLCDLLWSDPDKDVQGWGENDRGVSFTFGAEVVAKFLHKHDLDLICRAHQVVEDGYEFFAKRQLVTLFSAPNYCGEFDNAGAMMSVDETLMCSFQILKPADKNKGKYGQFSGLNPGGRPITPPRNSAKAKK
GASC-1 inh: inhibitors of GASC-1 histone demethylase, primary screen, biochemical, fluorescence, DELFIA europium | Lysine-specific demethylase 4C (Homo sapiens), Q9H3R0 | actives 0.069% (n = 330,000) | inhibition, % at 2.35 µM | GST-JMJD2C(1-420) H3K9me3 demethylation | AID 2099, 2009;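 active = more than half of a compound's replicate wells show inhibition beyond 50%, single wells judged on their own value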;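 also: signal counts dimethyl H3K9 product captured on neutravidin plate; 0% = median of DMSO wells and 100% = 0.3 times that DMSO median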
PG9 Ab binder: binders of HIV-1 gp120 antibody PG9, primary screen, biochemical, TR-FRET; HIV-1 gp120 / PG9 antibody interaction; TR-FRET gp120-PG9 antibody binding; inhibition, % at 6.7 µM; actives 0.43% (n = 360,000); AID 624416, 2012; in the data active = inhibition above about 8.5%
Rev-erbA confirm: modulators of Rev-erb alpha DNA binding, confirmation, biochemical, FITC-DNA, fluorescence polarization, single point; shares compounds with NR1D1 modulator; 90 min; activation, % at 25 µM; actives 61% (n = 3,000); AID 1259319, 2017;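 active = activation at or above a set limit, or at least 3 SD above the negative control mean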;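 also: 0% = 35 nM protein with DMSO and 100% = 750 nM protein high control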
RORg counter: modulation of RORgamma DNA binding, dose response, counter-screen for Rev-erb alpha modulator project, biochemical, fluorescence polarization, FITC-DNA; actives 8% (n = 910); purified RORgamma protein-FITC-DNA binding; shares compounds with NR1D1 modulator; IC50, µM;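 active = Compounds whose fitted half-maximal concentration for disrupting protein-DNA binding is below 10 micromolar; the record names Rev-erb in its text, so the target is in doubt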
The depositor's hits bear a star.

Results for COC(=O)[C@]12C[C@H](CC(=O)NCc3cccs3)C(=O)N(CCC3=CCCCC3)C1=C[C@H](COCc1ccccc1)O[C@@H]2C ?
KLK7 zymogen act: 0; NR1D1 modulator: -1; PG9 Ab binder: -2

Results for Cc1cc(C)c2c(=O)[nH]c(=O)n(Cc3ccccc3)c2n1 ?
KLK7 zymogen act: 0; PP5 primary: 1; NR1D1 modulator: 23*; PP1 inh: -5; GASC-1 inh: -1; PG9 Ab binder: 3; Rev-erbA confirm: 15

How did CCCOC(=O)c1ccc(NC(=O)c2ccccc2OC)cc1 do in these assays?
KLK7 zymogen act: 0; PP5 primary: 2; NR1D1 modulator: 0; PP1 inh: -4; GASC-1 inh: 1; PG9 Ab binder: 0

What do the screens show for `CCCCNC(=O)c1nn2c(C(F)(F)F)cc(-c3ccc(OC)cc3)nc2c1Br`?
KLK7 zymogen act: -2; PP5 primary: -2; NR1D1 modulator: 48*; PP1 inh: -1; GASC-1 inh: -6; PG9 Ab binder: -1; Rev-erbA confirm: 9

How did O=C(C[n+]1cc(-c2ccc(F)cc2)n2c1CCC2)Nc1nc(-c2ccccc2)cs1 do in these assays?
KLK7 zymogen act: 0; PP5 primary: 1; NR1D1 modulator: 5; PP1 inh: 8; GASC-1 inh: -1; PG9 Ab binder: 1

What do the screens show for `Cc1cccc(-c2cccc3c4c([nH]c23)[C@@H]2C[C@H](N(C)C(=O)C3CCCCC3)[C@H]([C@H](C)O)CN2CC4)c1`?
KLK7 zymogen act: 1; NR1D1 modulator: -3

What do the screens show for `COC(=O)c1cc2c(c3c4cc(C)ccc4n(S(=O)(=O)c4ccc(C)cc4)c13)C(=O)N(Cc1ccc(C(F)(F)F)cc1)C2`?
KLK7 zymogen act: 0; NR1D1 modulator: 11; PG9 Ab binder: -1

Results for CC(C)=CC([C@]12C[C@H](CO)N[C@@H]1Nc1ccccc12)S(=O)(=O)c1ccccc1 (some centres undefined) ?
NR1D1 modulator: -2

What do the screens show for `CS(=O)(=O)NCCNc1cc(Cl)ccc1[N+](=O)[O-]`?
KLK7 zymogen act: 0; PP5 primary: 0; NR1D1 modulator: 17*; PP1 inh: 0; GASC-1 inh: -6; PG9 Ab binder: -1; Rev-erbA confirm: 6

What do the screens show for `O=C(c1ccc(F)cc1)c1ccc(-c2ccc(F)cc2)nc1`?
KLK7 zymogen act: 0; PP5 primary: 1; NR1D1 modulator: 28*; PP1 inh: 0; GASC-1 inh: -17; PG9 Ab binder: 8; Rev-erbA confirm: 12

Results for CN(C)c1ccc(C=c2c3cc(O)ccc3n3c2cc(-c2ccccc2)[n+]3C)cc1 ?
KLK7 zymogen act: 1; NR1D1 modulator: 22*; PG9 Ab binder: -16; Rev-erbA confirm: -2

Results for O=C(N[C@H](C(=O)N1CCC[C@H]1C(=O)NCc1ccccc1)c1ccccc1)C1CCCC1 ?
KLK7 zymogen act: 0; NR1D1 modulator: -3; PG9 Ab binder: 0

What do the screens show for `C/C(=N\NC(=O)COc1cccc(C)c1)c1ccc2ccccc2c1O`?
KLK7 zymogen act: -2; NR1D1 modulator: 217*; GASC-1 inh: 0; PG9 Ab binder: 1; Rev-erbA confirm: 165*; RORg counter: >40

What do the screens show for `CCCCc1c(-c2ccccc2OC)ncn1Cc1ccccc1C`?
KLK7 zymogen act: 1; NR1D1 modulator: 6; PG9 Ab binder: 1

Results for O=C(CSc1nc2ccccc2[nH]1)NN=Cc1ccccc1C(=O)O ?
KLK7 zymogen act: 0; NR1D1 modulator: 5

What do the screens show for `COc1ccc(C(=O)c2c(-c3ccc(OC)cc3)oc3ccc(-c4ccc(OC)nc4)cc23)cc1`?
KLK7 zymogen act: 1; PP5 primary: -3; NR1D1 modulator: 17*; PP1 inh: -4; GASC-1 inh: 5; PG9 Ab binder: -1; Rev-erbA confirm: 2

Results for Cc1cc(Oc2cccnc2)ccc1NC(=O)CCc1c[nH]c2ccccc12 ?
KLK7 zymogen act: 0; NR1D1 modulator: 4; PG9 Ab binder: -1

How did CCOC(=O)c1c(NC(=O)C2Cc3ccccc3C(=O)O2)sc2c1CCCC2 (centres undefined) do in these assays?
KLK7 zymogen act: 0; PP5 primary: -1; NR1D1 modulator: 35*; PP1 inh: -1; GASC-1 inh: 0; PG9 Ab binder: -1; Rev-erbA confirm: 14*

How did COC(=O)CCC(=O)OC1(C)C(=O)C=C2C=C(c3ccsc3)OC=C2C1=O (centres undefined) do in these assays?
PP5 primary: 1; PP1 inh: 2; GASC-1 inh: 5

What do the screens show for `O=C1c2c(Br)c(Br)c(Br)c(Br)c2C(=O)N1c1ccccn1`?
KLK7 zymogen act: 0; PP5 primary: 0; NR1D1 modulator: 276*; PP1 inh: 0; GASC-1 inh: -5; PG9 Ab binder: 0; Rev-erbA confirm: 391*; RORg counter: >40

What do the screens show for `CCOc1ccccc1-c1nc(-c2ccc(NC(=O)c3ccc(Br)o3)cc2)no1`?
KLK7 zymogen act: -1; PP5 primary: 3; NR1D1 modulator: 5; PP1 inh: 6; GASC-1 inh: 15; PG9 Ab binder: 3

Results for Cc1ccc(-c2nn(C)c(=O)c3ccccc23)cc1S(=O)(=O)N1CCCC1 ?
KLK7 zymogen act: 1; PP5 primary: 0; NR1D1 modulator: 26*; PP1 inh: -2; GASC-1 inh: 13; PG9 Ab binder: -1; Rev-erbA confirm: 36*; RORg counter: >40

Results for CC1(OC(=O)C2CCCC2)C(=O)C=C2C=C(c3ccsc3)N(CC3CC3)C=C2C1=O (centres undefined) ?
KLK7 zymogen act: 1; PP5 primary: -7; NR1D1 modulator: 1; PP1 inh: 1; GASC-1 inh: 4; PG9 Ab binder: -2

What do the screens show for `O=S(=O)(c1ccccc1)c1nc(-c2ccccc2)oc1N1CCCC1`?
KLK7 zymogen act: 0; PP5 primary: -1; NR1D1 modulator: 16*; PP1 inh: 1; GASC-1 inh: -14; PG9 Ab binder: 0; Rev-erbA confirm: -7

Results for COC(=O)Cc1nnn2c1[C@H](C)[C@@H](OC)c1ccc(C(F)(F)F)cc1-2 ?
KLK7 zymogen act: 0; NR1D1 modulator: -3; PG9 Ab binder: 0

How did O=C(NCCN1CCC(Cc2ccccc2)CC1)C1CCCN(S(=O)(=O)c2ccccc2[N+](=O)[O-])C1 (centres undefined) do in these assays?
KLK7 zymogen act: 0; NR1D1 modulator: -2

How did Cc1ccc(/C=C(\CCC(=O)O)c2nc3ccccc3s2)cc1[N+](=O)[O-] do in these assays?
KLK7 zymogen act: 0; PP5 primary: -1; NR1D1 modulator: 1; PP1 inh: -1; GASC-1 inh: -1; PG9 Ab binder: -1

Screening results: PubChem BioAssay, several laboratories
